Assay outcomes: PubChem, Broad Institute
Many of the other results were omitted from the sample, so hits are more common in it than they were.
DUX4 inh: blocks DUX4-driven transcriptional activation; actives 0.8% (n = 37,000); 293T-iDUX4 ZSCAN4-Gaussia luciferase reporter, 24 h; active compounds read low; activity change, negative = inhibition, % (concentration not given with the values);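 active = mean inhibition of at least 10% in the main channel, exceeding the control channel by a set limit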;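 note: 0% = median of neutral control wells and -100% = median of positive control wells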
An asterisk follows results filed as active; ! = a repeat was not active.

SMILES	DUX4 inh
O=C(c1ccccn1)N1[C@@H](CO)[C@@H](c2ccccc2)C12CN(Cc1ccccc1F)C2	4
OC[C@@H]1[C@@H](c2ccc(C#CC3(O)CCCC3)cc2)[C@H]2CN(Cc3ccccc3F)CCCCN12	7
O=C(Nc1nccs1)[C@@H]1[C@@H](CO)[C@@H]2Cn3c(cccc3=O)[C@@H]2N1C(=O)C1CCCCC1	2
O=S(=O)(c1ccccc1)N1C[C@@H]2N[C@H](C1)C2c1ccc(-c2cccnc2)cc1 (stereo partly specified)	-13*!
CN1c2ccc(Br)cc2[C@@H]2[C@@H](CCN2S(=O)(=O)c2ccccc2F)[C@H]1CO	3
O=C(Nc1ccc2c(c1)[C@H]1C[C@H](CC(=O)N3CCc4ccccc4C3)O[C@@H](CO)[C@H]1O2)NC1CCCC1	2
CCC(=O)N1CC2(C1)CN(Cc1ccc(OC)cc1)[C@@H](CO)c1[nH]c3cc(OC)ccc3c12	8
CC(C)(O)C#Cc1ccc([C@H]2[C@H]3CN(Cc4ccccc4F)CCCCN3[C@H]2CO)cc1	3
CN(C)Cc1cn(CC[C@H]2CC[C@@H](NS(=O)(=O)c3ccc(-c4ccccc4)cc3)[C@@H](CO)O2)nn1	-3
O=C(Nc1ccccc1F)N1CCCCN2[C@H](C1)[C@H](c1ccc(/C=C/c3ccccc3)cc1)[C@@H]2CO	3
COc1cccc(CN2C[C@@H]3N[C@H](C2)C3c2ccc(-c3ccccc3C)cc2)c1 (stereo partly specified)	-35*!
CN(C)CC(=O)N1CC2(C1)[C@H](c1ccccc1)[C@H](CO)N2Cc1ccccc1F	-4
OC[C@H]1[C@@H](c2ccc(-c3cccc(F)c3)cc2)[C@H]2CN(CCC(F)(F)F)CCCCN21	-47*
COc1cccc(S(=O)(=O)N2CCCCN3[C@H](C2)[C@H](c2ccc(-c4cccnc4)cc2)[C@@H]3CO)c1	-35*
COc1ccc2c3c(n(C)c2c1)[C@H](CO)N(C(=O)Nc1ccc(F)cc1)CC31CN(C(=O)NC(C)C)C1	7
COc1ccc([C@@H]2C/C=C\C[C@@H](c3ccccc3)NC(=O)CCC(=O)N2)c(OC)c1	2
Cc1ccccc1-c1ccc([C@@H]2[C@@H](CO)N3CCCCN(S(C)(=O)=O)C[C@H]23)cc1	3
COc1ccc(C#Cc2ccc([C@H]3[C@H](CO)N4CCCCN(Cc5ccccc5F)C[C@@H]34)cc2)cc1	-21*
O=C(C[C@@H]1CC[C@@H]2[C@H](COC[C@H](O)CN2S(=O)(=O)c2ccccc2)O1)NCCN1CCCC1	-2
COc1ccc2c3c([nH]c2c1)[C@@H](CO)N(C(=O)c1ccccc1)CC31CN(C)C1	12
OC[C@H]1[C@@H](c2ccccc2)C2(CN(CC3CC3)C2)N1Cc1nccs1	-8
N#Cc1cccc(-c2ccc(C3[C@@H]4CN(C(=O)c5ccncc5)C[C@H]3N4)cc2)c1 (stereo partly specified)	1
OC[C@H]1[C@H](c2ccc(C#Cc3cccnc3)cc2)[C@@H]2CN(Cc3ccccc3F)CCCCN12	-38*
O=S(=O)(c1ccc(F)cc1)N1CCCCN2[C@H](C1)[C@@H](c1ccc(C#CC3CC3)cc1)[C@@H]2CO	-2
O=C(NCC1CCCCC1)[C@H]1[C@H](CO)[C@H]2Cn3c(cccc3=O)[C@@H]1N2CCc1ccccc1	-5
SMILES	DUX4 inh
CC(=O)N1CC2(C1)[C@@H](c1ccccc1)[C@@H](CO)N2CC1CCOCC1	0
COc1ccc(C#Cc2ccc([C@@H]3[C@@H](CO)N4CCCCN(Cc5ccccc5F)C[C@H]34)cc2)cc1	-19*
COc1ccc2c3c([nH]c2c1)[C@@H](CO)N(C(=O)c1ccc(F)cc1)CC31CN(C)C1	1
CCCNC(=O)c1cc2c(c(-c3cccc(-c4cccc(OC)c4)c3)n1)[C@H](CCO)N([S@@](=O)C(C)(C)C)C2	3
COc1ccccc1CN1[C@H](CO)[C@H](c2ccccc2)C12CN(C(C)=O)C2	3
COc1ccccc1C#Cc1ccc([C@@H]2[C@H]3CN(CCC(F)(F)F)CCCCN3[C@H]2CO)cc1	-30*
CC(C)CC#Cc1ccc([C@@H]2[C@@H](CO)N3C(=O)CN(S(C)(=O)=O)C[C@H]23)cc1	14
COc1ccc2c3c(n(C)c2c1)[C@H](CO)N(Cc1ccccc1OC)CC31CN(C(=O)C2CC2)C1	11
C[C@H](CO)N1C[C@H](C)[C@@H](CN(C)Cc2cccc(O)c2)OCc2ccccc2-c2ccccc2C1=O	0
CCCNC(=O)N1CC2(CN(Cc3ccc(F)cc3)C2)c2c([nH]c3cc(OC)ccc23)[C@@H]1CO	-37*
COc1ccc2c3c([nH]c2c1)[C@H](CO)N(C(=O)Nc1ccc(F)cc1)CC31CN(CC2CC2)C1	2
Cc1ccccc1-c1ccc([C@H]2[C@H]3CN(S(C)(=O)=O)CCCCN3[C@H]2CO)cc1	-6
O=C1NCCOCc2cn(nn2)CC[C@H]1Cc1ccccc1	-3
O=C(c1ccccc1F)N1CC[C@@H]2[C@@H](CO)Nc3ccc(C#Cc4ccccc4F)cc3[C@@H]21	-3
